The record followed here is PubChem BioAssay (EPA / NIEHS).

Activity calls are given as the source filed them. How the source made its calls: active means hit-call score of the fitted dose curve at least 0.9, where 1 is the maximum; inactive means score below 0.9.

Details in all cases: mRNA level, 48 h; actives raise or lower the signal
Read-out in assay [1]: Interleukin 6 Receptor (IL6R), IL6R (gene 3570)
As to the kind of experiment: LTEA_HepaRG_IL6R: Life Technologies and Expression Analysis (LTEA) Assay for Interleukin 6 Receptor (IL6R) using HepaRG (AID 2283510).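 On AC50: TaqMan qRT-PCR signal normalized to ACTB GAPDH and POLR2A housekeeping genes.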 An outline of the steps: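 Concentration-response in human liver HepaRG cells: eight concentrations from 100 uM downward by half-logs, 48 h exposure, 0.5% DMSO vehicle. IL6R mRNA change measured by qRT-PCR and fitted in both directions relative to vehicle.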

Read-out in assay [2]: Potassium channel subfamily K member 1 (KCNK1), KCNK1 (gene 3775)
As to the kind of experiment: LTEA_HepaRG_KCNK1: Life Technologies and Expression Analysis (LTEA) Assay for Potassium channel subfamily K member 1 (KCNK1) using HepaRG (AID 2283511). An outline of the steps:
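Differentiated human HepaRG cells in serum-free induction medium were exposed in duplicate for 48 h to 8 half-log concentrations up to 100 uM in 0.5% DMSO. KCNK1 mRNA was measured by TaqMan qRT-PCR, normalized to ACTB, GAPDH and POLR2A, and fitted bidirectionally versus DMSO.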

Read-out in assay [3]: Keratin 19 (KRT19), KRT19 (gene 3880)
As to the kind of experiment: LTEA_HepaRG_KRT19: Life Technologies and Expression Analysis (LTEA) Assay for Keratin 19 (KRT19) using HepaRG (AID 2283512). In a few lines:
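Differentiated HepaRG cells in serum-free induction medium, exposed 48 h in duplicate to 8 half-log concentrations up to 100 uM in 0.5% DMSO. KRT19 mRNA by qRT-PCR, normalized to ACTB, GAPDH, POLR2A; bidirectional fit vs DMSO.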

Read-out in assay [4]: JUN Transcription Factor, JUN (gene 3725)
Kind of assay: LTEA_HepaRG_JUN: Life Technologies and Expression Analysis (LTEA) Assay for JUN Transcription Factor using HepaRG (AID 2283513). In a few lines:
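Human HepaRG liver cells receive test chemicals in 0.5% DMSO for 48 h across an eight-point range topping at 100 uM. Expression changes in JUN are scored in both directions against the DMSO vehicle.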

Read-out in assay [5]: Lipase C (LIPC), LIPC (gene 3990)
Kind of assay: LTEA_HepaRG_LIPC: Life Technologies and Expression Analysis (LTEA) Assay for Lipase C (LIPC) using HepaRG (AID 2283514). An outline of the steps:
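Differentiated human HepaRG cells in serum-free induction medium were exposed in duplicate for 48 h to eight concentrations (top 100 uM, half-log steps, 0.5% DMSO). LIPC mRNA was quantified by TaqMan qRT-PCR, normalized to ACTB, GAPDH and POLR2A, with bidirectional fitting versus DMSO.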

Read-out in assay [6]: Lipoprotein lipase (LPL), LPL (gene 4023)
Kind of assay: LTEA_HepaRG_LPL: Life Technologies and Expression Analysis (LTEA) Assay for Lipoprotein lipase (LPL) using HepaRG (AID 2283515). An outline of the steps:
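Differentiated human HepaRG cells in serum-free induction medium were exposed in duplicate for 48 h to eight half-log concentrations (top 100 uM) in 0.5% DMSO. LPL mRNA was quantified by TaqMan qRT-PCR, normalized to ACTB, GAPDH and POLR2A.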

Read-out in assay [7]: MicroRNA 122 (MIR122), gene 406906
Kind of assay: LTEA_HepaRG_MIR122: Life Technologies and Expression Analysis (LTEA) Assay for MicroRNA 122 (MIR122) using HepaRG (AID 2283516). Further: the transcript read is the microRNA miR-122. An outline of the steps: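 HepaRG, 48 h exposure, 8-pt half-log from 100 uM, 0.5% DMSO; TaqMan qRT-PCR; bidirectional fit vs DMSO.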

Read-out in assay [8]: matrix metalloproteinase-10 (MMP10), MMP10 (gene 4319)
Kind of assay: LTEA_HepaRG_MMP10: Life Technologies and Expression Analysis (LTEA) Assay for matrix metalloproteinase-10 (MMP10) using HepaRG (AID 2283517). An outline of the steps: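 HepaRG, collagen I, ~100,000 cells/well; serum-free induction medium; 48 h exposure, duplicate, 8-pt half-log to 100 uM, 0.5% DMSO. Readout: TaqMan qRT-PCR, normalized to ACTB/GAPDH/POLR2A; bidirectional fit vs DMSO.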

Read-out in another assay: MYC, MYC (gene 4609)
As to the kind of experiment: LTEA_HepaRG_MYC: Life Technologies and Expression Analysis (LTEA) Assay for MYC using HepaRG (AID 2283518). In a few lines:
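Differentiated HepaRG cells exposed 48 h in serum-free induction medium to 8 concentrations (top 100 uM, half-log steps; 0.5% DMSO), duplicate. MYC mRNA measured by Fluidigm qRT-PCR, normalized to ACTB, GAPDH, POLR2A; bidirectional fit versus DMSO.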

Read-out in assay [9]: matrix metalloproteinase-3 (MMP3), MMP3 (gene 4314)
Kind of assay: LTEA_HepaRG_MMP3: Life Technologies and Expression Analysis (LTEA) Assay for matrix metalloproteinase-3 (MMP3) using HepaRG (AID 2283519). In a few lines:
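Differentiated human HepaRG cells, plated 48 h on collagen I, were exposed in duplicate for 48 h in serum-free induction medium to eight half-log concentrations up to 100 uM in 0.5% DMSO. MMP3 mRNA was quantified by TaqMan qRT-PCR, normalised to ACTB, GAPDH and POLR2A.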

Read-out in assay [10]: Paternally Expressed 10 (PEG10), PEG10 (gene 23089)
As to the kind of experiment: LTEA_HepaRG_PEG10: Life Technologies and Expression Analysis (LTEA) Assay for Paternally Expressed 10 (PEG10) using HepaRG (AID 2283520).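 On AC50: PEG10 transcript by qRT-PCR normalised to ACTB GAPDH and POLR2A.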 An outline of the steps: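 Chemicals tested on HepaRG cells for 48 h, highest concentration 100 uM. PEG10 expression assessed by qRT-PCR relative to DMSO control.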

Read-out in assay [11]: Protein phosphatase 2A (PPP2R4), PTPA (gene 5524)
As to the kind of experiment: LTEA_HepaRG_PPP2R4: Life Technologies and Expression Analysis (LTEA) Assay for Protein phosphatase 2A (PPP2R4) using HepaRG (AID 2283522). An outline of the steps: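 Gene-expression endpoint in HepaRG hepatic cells: 48 h treatment across eight half-log concentrations up to 100 uM in 0.5% DMSO. PPP2R4 mRNA by qRT-PCR, normalized to three endogenous control genes.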

Read-out in assay [12]: Phosphatase and tensin (PTEN), PTEN (gene 5728)
As to the kind of experiment: LTEA_HepaRG_PTEN: Life Technologies and Expression Analysis (LTEA) Assay for Phosphatase and tensin (PTEN) using HepaRG (AID 2283523). In a few lines:
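Differentiated human HepaRG cells, plated 48 h then switched to serum-free induction medium, were exposed in duplicate for 48 h to eight half-log concentrations up to 100 uM in 0.5% DMSO. PTEN mRNA measured by TaqMan qRT-PCR, normalized to ACTB/GAPDH/POLR2A, bidirectional fit versus DMSO.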

Read-out in assay [13]: solute carrier (SLC22A1), SLC22A1 (gene 6580)
Kind of assay: LTEA_HepaRG_SLC22A1: Life Technologies and Expression Analysis (LTEA) Assay for solute carrier (SLC22A1) using HepaRG (AID 2283524). An outline of the steps:
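Human HepaRG cells were plated 48 h, switched to serum-free induction medium, then exposed in duplicate for 48 h to 8-point half-log series from 100 uM in 0.5% DMSO. SLC22A1 mRNA measured by qRT-PCR, normalized to ACTB/GAPDH/POLR2A, fitted bidirectionally versus DMSO.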

Read-out in assay [14]: Pyruvate Dehydrogenase Kinase 4 (PDK4), PDK4 (gene 5166)
As to the kind of experiment: LTEA_HepaRG_PDK4: Life Technologies and Expression Analysis (LTEA) Assay for Pyruvate Dehydrogenase Kinase 4 (PDK4) using HepaRG (AID 2283525). An outline of the steps:
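Differentiated human HepaRG cells, pre-cultured 48 h, were exposed in duplicate for 48 h in serum-free induction medium to eight half-log concentrations up to 100 uM in 0.5% DMSO. PDK4 mRNA was quantified by qRT-PCR, normalized to ACTB, GAPDH and POLR2A, bidirectional fitting versus DMSO.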

Read-out in assay [15]: NAD(P)H dehydrogenase [quinone] 1 (NQO1), NQO1 (gene 1728)
Kind of assay: LTEA_HepaRG_NQO1: Life Technologies and Expression Analysis (LTEA) Assay for NAD(P)H dehydrogenase [quinone] 1 (NQO1) using HepaRG (AID 2283526). An outline of the steps:
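Human HepaRG hepatic cells received chemicals for 48 h in serum-free induction medium with 0.5% DMSO, up to 100 uM. Expression was assessed by TaqMan qRT-PCR against housekeeping controls and fitted bidirectionally against DMSO.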

Read-out in assay [16]: Nuclear factor erythroid 2-related factor 2 (Homo sapiens) (UniProt Q16236)
As to the kind of experiment: LTEA_HepaRG_NFE2L2: Life Technologies and Expression Analysis (LTEA) Assay for Nuclear factor erythroid 2-related factor 2 (NFE2L2) Transcription Factor using HepaRG (AID 2283527).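 On outcome: TaqMan qRT-PCR transcript level normalised to ACTB GAPDH and POLR2A housekeeping genes.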 In a few lines:
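Differentiated human HepaRG cells in serum-free induction medium were exposed for 48 h to eight concentrations (top 100 uM, half-log dilutions, 0.5% DMSO), in duplicate. NFE2L2 mRNA was quantified by TaqMan qRT-PCR, normalized to ACTB, GAPDH and POLR2A, with bidirectional fitting versus DMSO.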

Read-out in assay [17]: succinate dehydrogenase complex iron sulfur subunit B (SDHB), SDHB (gene 6390)
As to the kind of experiment: LTEA_HepaRG_SDHB: Life Technologies and Expression Analysis (LTEA) Assay for succinate dehydrogenase complex iron sulfur subunit B (SDHB) using HepaRG (AID 2283528). In a few lines:
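Readout is SDHB transcript level by qRT-PCR, normalised to three housekeeping genes and fitted bidirectionally against 0.5% DMSO vehicle. Human HepaRG cells were treated for 48 h at up to 100 uM.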

Read-out in assay [18]: Signal transducer and activator of transcription 3 (Homo sapiens) (UniProt P40763)
As to the kind of experiment: LTEA_HepaRG_STAT3: Life Technologies and Expression Analysis (LTEA) Assay for Signal transducer and activator of transcription (STAT3) using HepaRG (AID 2283529). An outline of the steps:
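Differentiated human HepaRG cells in serum-free induction medium were exposed in duplicate for 48 h to eight half-log concentrations up to 100 uM in 0.5% DMSO. STAT3 mRNA was quantified by TaqMan qRT-PCR, normalized to ACTB, GAPDH and POLR2A, and fitted bidirectionally against DMSO.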

Read-out in assay [19]: Nuclear factor NF-kappa-B p105 subunit (Homo sapiens) (UniProt P19838)
Kind of assay: LTEA_HepaRG_NFKB1: Life Technologies and Expression Analysis (LTEA) Assay for Nuclear Factor Kappa B Subunit 1 (NFKB1) using HepaRG (AID 2283521).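 Further: TaqMan qRT-PCR transcript normalised to ACTB GAPDH and POLR2A housekeeping genes.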 An outline of the steps: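 HepaRG, 48 h exposure; 8-pt half-log series from 100 uM in 0.5% DMSO; duplicates. Readout: NFKB1 mRNA by qRT-PCR (Fluidigm arrays), housekeeping-normalized. Gain/loss fit vs DMSO baseline.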

Sequence of Signal transducer and activator of transcription 3 (Homo sapiens) (P40763 whole entry, looked up): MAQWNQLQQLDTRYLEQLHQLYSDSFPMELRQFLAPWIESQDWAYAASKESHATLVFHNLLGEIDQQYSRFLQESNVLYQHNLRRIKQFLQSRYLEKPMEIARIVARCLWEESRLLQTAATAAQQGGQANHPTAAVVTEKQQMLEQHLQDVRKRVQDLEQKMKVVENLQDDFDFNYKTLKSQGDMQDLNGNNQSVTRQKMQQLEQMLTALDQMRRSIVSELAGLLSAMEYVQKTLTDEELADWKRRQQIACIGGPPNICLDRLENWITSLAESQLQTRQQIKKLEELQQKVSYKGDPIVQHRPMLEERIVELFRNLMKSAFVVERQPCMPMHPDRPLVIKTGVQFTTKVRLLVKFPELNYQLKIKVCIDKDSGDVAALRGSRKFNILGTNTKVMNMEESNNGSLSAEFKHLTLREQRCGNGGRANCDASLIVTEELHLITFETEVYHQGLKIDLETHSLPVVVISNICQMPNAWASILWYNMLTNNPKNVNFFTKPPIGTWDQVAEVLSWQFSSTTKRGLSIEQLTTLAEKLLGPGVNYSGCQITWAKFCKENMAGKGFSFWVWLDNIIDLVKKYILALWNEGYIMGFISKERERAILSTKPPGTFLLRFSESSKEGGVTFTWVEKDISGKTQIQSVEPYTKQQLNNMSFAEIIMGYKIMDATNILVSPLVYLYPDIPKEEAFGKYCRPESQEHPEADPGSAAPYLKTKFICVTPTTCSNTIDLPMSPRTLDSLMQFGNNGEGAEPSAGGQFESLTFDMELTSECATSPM
Sequence of Nuclear factor erythroid 2-related factor 2 (Homo sapiens) (Q16236 whole entry, looked up): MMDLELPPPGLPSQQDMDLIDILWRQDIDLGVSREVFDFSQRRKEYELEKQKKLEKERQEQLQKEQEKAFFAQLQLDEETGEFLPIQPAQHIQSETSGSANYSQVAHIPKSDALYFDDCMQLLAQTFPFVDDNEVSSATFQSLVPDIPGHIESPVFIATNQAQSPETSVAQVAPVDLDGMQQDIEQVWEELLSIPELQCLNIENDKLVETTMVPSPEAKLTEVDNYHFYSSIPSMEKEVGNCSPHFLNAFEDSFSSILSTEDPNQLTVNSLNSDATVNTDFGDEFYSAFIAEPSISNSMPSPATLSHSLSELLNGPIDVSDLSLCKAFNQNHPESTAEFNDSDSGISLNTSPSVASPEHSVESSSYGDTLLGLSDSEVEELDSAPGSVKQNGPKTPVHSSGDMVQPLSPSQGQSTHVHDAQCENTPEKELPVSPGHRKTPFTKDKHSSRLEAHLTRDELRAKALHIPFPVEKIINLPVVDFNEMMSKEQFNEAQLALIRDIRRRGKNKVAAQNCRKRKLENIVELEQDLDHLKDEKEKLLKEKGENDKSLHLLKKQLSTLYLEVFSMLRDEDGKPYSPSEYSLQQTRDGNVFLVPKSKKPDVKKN
Sequence of Nuclear factor NF-kappa-B p105 subunit (Homo sapiens) (P19838 whole entry, looked up): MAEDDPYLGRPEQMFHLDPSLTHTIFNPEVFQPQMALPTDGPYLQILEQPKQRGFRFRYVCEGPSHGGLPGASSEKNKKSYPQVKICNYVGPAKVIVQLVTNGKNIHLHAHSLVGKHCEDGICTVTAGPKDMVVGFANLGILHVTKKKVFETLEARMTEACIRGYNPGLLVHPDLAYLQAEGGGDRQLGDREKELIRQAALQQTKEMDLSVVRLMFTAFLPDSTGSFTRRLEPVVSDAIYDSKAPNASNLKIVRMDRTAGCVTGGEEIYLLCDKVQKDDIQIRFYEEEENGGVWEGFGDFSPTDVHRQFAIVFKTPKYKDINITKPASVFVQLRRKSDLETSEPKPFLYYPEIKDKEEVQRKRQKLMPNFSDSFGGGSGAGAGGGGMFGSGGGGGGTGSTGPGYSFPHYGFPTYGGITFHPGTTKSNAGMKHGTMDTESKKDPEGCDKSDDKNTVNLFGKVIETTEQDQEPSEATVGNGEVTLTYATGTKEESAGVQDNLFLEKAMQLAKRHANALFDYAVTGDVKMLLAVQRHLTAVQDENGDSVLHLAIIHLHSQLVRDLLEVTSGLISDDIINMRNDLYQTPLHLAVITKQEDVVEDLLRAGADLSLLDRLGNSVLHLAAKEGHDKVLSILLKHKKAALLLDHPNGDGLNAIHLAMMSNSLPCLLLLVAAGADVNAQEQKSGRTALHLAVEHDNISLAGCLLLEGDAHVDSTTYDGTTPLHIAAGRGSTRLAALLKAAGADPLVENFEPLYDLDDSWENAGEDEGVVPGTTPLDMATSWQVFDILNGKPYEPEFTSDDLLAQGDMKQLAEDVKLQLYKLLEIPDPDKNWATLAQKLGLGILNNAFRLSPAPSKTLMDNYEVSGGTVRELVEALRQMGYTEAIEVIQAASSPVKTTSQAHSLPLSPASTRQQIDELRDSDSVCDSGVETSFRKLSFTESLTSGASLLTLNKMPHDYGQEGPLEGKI

Take `CO/N=C(/C1=NOCCO1)c1ccccc1Oc1ncnc(Oc2ccccc2Cl)c1F`: the molecule was classed as inactive in assay [1], in assay [2], in assay [4], in [11], in [12] and in assay [15]. Besides, the outcome in assay [17] was inactive. In addition, the AC50 (commonly the concentration at which the activity in the assay is half-maximal) in [3] is 13.3 µM (active); in assay [5] it was 30.1 µM (active); in [6] it was 23.2 µM (active); in [7], 26.4 µM (active); in [8], 50 µM (active); with MYC, MYC (gene 4609), 29.9 µM (active). Also, the AC50 was 50 µM (active) in assay [9]; 5.88 µM (active) in [10]; 24.8 µM (active) in assay [13]; 11.7 µM (active) in assay [14]; 50 µM (active) in [16]; 6.5 µM (active) in [18].

Consider `CCN(CC)c1nc(C)cc(OP(=S)(OC)OC)n1`, for which the call in assay [1], in assay [2], in assay [3], in [4], in assay [5] and in assay [6] was inactive. Besides, the outcome was “inactive” in [7]; “inactive” in [8]; “inactive” with MYC, MYC (gene 4609); “inactive” in assay [9]; “inactive” in [10]; “inactive” in assay [11]. Further, the molecule was classed as inactive in assay [12], in [13], in assay [14], in assay [15], in [16] and in assay [17]. In assay [18], the result was inactive.

In the case of `CCOc1nc(C(Cl)(Cl)Cl)ns1`, the concentration at half-maximal activity (AC50) was 0.987 µM (active) in assay [1]; 1.22 µM (active) in [2]; 1.89 µM (active) in assay [4]; 0.944 µM (active) in [5]; 1.06 µM (active) in assay [6]; 0.682 µM (active) in assay [7]. Further, the AC50 is 1.03 µM (active) with MYC, MYC (gene 4609); 2.93 µM (active) in assay [9]; 0.801 µM (active) in assay [11]; 1.25 µM (active) in [12]; 1.34 µM (active) in assay [13]; 0.95 µM (active) in assay [14]. The concentration at half-maximal activity (AC50) in assay [15] is 0.993 µM (active); in assay [16], 1.12 µM (active); in assay [18], 50 µM (active). Also, the molecule was called inactive in assay [3], in [8], in [10] and in assay [17].

Consider `N#Cc1c[nH]cc1-c1cccc2c1OC(F)(F)O2`, for which the concentration at half-maximal activity (AC50) in [1] was 19.6 µM (active); in assay [3], 23.9 µM (active); in assay [5], 46.7 µM (active); in assay [6], 7.8 µM (active); in the assay with MYC, MYC (gene 4609), 80.3 µM (active); in [10], 74.2 µM (active). For the same molecule, the AC50 was 40.7 µM (active) in [13], 83.9 µM (active) in [14] and 84.7 µM (active) in [16]. Further, the molecule was called inactive in [2], in assay [4], in assay [7], in assay [8], in assay [9] and in assay [19]. The call in assay [11], in [12], in assay [15], in assay [17] and in [18] was inactive.
